From the supplement of paper PMC12808144

Legend:
Mel-DCC-11 = test: cell viability relative to DMSO control (fraction of DMSO control); higher = less cytotoxic, active = 0.5 or less; conditions: 1 µM; 120 h
Method in brief: (§1)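 For 120 h, duplicate wells of 384-well plates held 1 µM of each of 315 approved anti-cancer drugs (TargetMol), spotted acoustically before cells were added in 40 µl per well. Immortalized NHEM-hTERT melanocytes were seeded at 2500/well, and patient-derived Mel-DCC-11 plus its resistant subline Mel-DCC-11-R at 1500/well. The subline was run both without and with 8 µM of its selecting drug, and ATPlite 1step luminescence was read. Viability was normalised to vehicle-treated wells and averaged over the two replicates.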

NHEM-hTERT = test: as above; conditions: 1 µM; 120 h
Method in brief: as §1

Mel-DCC-11-R = test: cell viability relative to DMSO control (fraction of DMSO control); higher = less cytotoxic, active = 0.8 or less; conditions: 1 µM, 120 h
Method in brief: as §1

Measured: cell viability

CN(Cc1cnc2nc(N)nc(N)c2n1)c1ccc(C(=O)N[C@@H](CCC(=O)O)C(=O)O)cc1 [Methotrexate]
inactive: Mel-DCC-11 1.04 | NHEM-hTERT 0.976 | Mel-DCC-11-R; vemurafenib co-treatment 0 µM 0.993 | Mel-DCC-11-R; vemurafenib co-treatment 8 µM 1.14

CN1[C@@H]2CCC[C@H]1C[C@@H](NC(=O)c1nn(C)c3ccccc13)C2.Cl [Granisetron hydrochloride]
inactive: Mel-DCC-11 1.15 | NHEM-hTERT 1.07 | Mel-DCC-11-R; vemurafenib co-treatment 0 µM 0.924 | Mel-DCC-11-R; vemurafenib co-treatment 8 µM 1.07

CCCCCCCCCCCCCCCCCCOCC(O)CO (stereo not drawn) [Batyl alcohol]
inactive: Mel-DCC-11 0.948 | NHEM-hTERT 1.07 | Mel-DCC-11-R; vemurafenib co-treatment 0 µM 0.92 | Mel-DCC-11-R; vemurafenib co-treatment 8 µM 0.995

CCN1CCN(Cc2ccc(Nc3ncc(F)c(-c4cc(F)c5nc(C)n(C(C)C)c5c4)n3)nc2)CC1.CS(=O)(=O)O [abemaciclib mesylate]
inactive: Mel-DCC-11 0.731 | NHEM-hTERT 0.896 | Mel-DCC-11-R; vemurafenib co-treatment 0 µM 1.8
active: Mel-DCC-11-R; vemurafenib co-treatment 8 µM 0.723

C=CC(=O)Nc1cc(Nc2nccc(-c3cn(C)c4ccccc34)n2)c(OC)cc1N(C)CCN(C)C [Osimertinib]
inactive: Mel-DCC-11 0.923 | NHEM-hTERT 1.16 | Mel-DCC-11-R; vemurafenib co-treatment 0 µM 1.06 | Mel-DCC-11-R; vemurafenib co-treatment 8 µM 0.884

C=C1CC[C@@H]2[C@](C)(CO)[C@H](O)CC[C@@]2(C)[C@@H]1C/C=C1/C(=O)OC[C@H]1O [Andrographolide]
inactive: Mel-DCC-11 1.07 | NHEM-hTERT 1.17 | Mel-DCC-11-R; vemurafenib co-treatment 0 µM 0.887 | Mel-DCC-11-R; vemurafenib co-treatment 8 µM 1.02

CNCc1ccc(-c2[nH]c3cc(F)cc4c3c2CCNC4=O)cc1.O=P(O)(O)O [Rucaparib Phosphate]
inactive: Mel-DCC-11 1.1 | NHEM-hTERT 0.996 | Mel-DCC-11-R; vemurafenib co-treatment 0 µM 0.916 | Mel-DCC-11-R; vemurafenib co-treatment 8 µM 1.11
